The supplement of paper PMC10498489
Screen size: about 2,300 compounds; about 330 (14%) showed activity.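 How the source made its calls: active = median modified Z-score above 1.96; inactive = 1.96 or below.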 Only a sample is shown.

test system: HepG2 Srxn1-GFP reporter cells (+30 nM CDDO-Me); assay: Srxn1-GFP intensity median modified Z-score relative to plate median; higher = stronger NRF2 / oxidative stress reporter activation, active = hit call of the paper; conditions: 10 µM; exposure time: 24h
How it was run: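 HepG2 Srxn1-GFP BAC reporter cells were seeded at 20,000 per well in 96-well plates and co-exposed for 24 h to compound at 10 μM and an NRF2 activator at 30 nM, with DMSO at ≤0.1%, in three replicate plates. Cells were fixed with formaldehyde, stained with Hoechst and imaged by confocal microscopy, and cytoplasmic GFP was measured per cell, with images holding under 100 cells discarded. The reported value is the median over replicates of each plate's modified Z-score of GFP intensity. For this score, scaling used 1.4826 × median absolute deviation.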

| Structure (SMILES) | Srxn1-GFP intensity median modified Z-score |
| --- | --- |
| CC1(C)CC[C@]2(C(=O)O)CC[C@]3(C)C(=CCC4[C@@]5(C)CC[C@H](O)[C@@](C)(CO)C5CC[C@]43C)C2C1 (stereo partly specified) [euspeclibcmpd1554] | -0.176 (inactive) |
| C=C(C)[C@@H]1CC[C@]2(CO)CC[C@]3(C)[C@H](CCC4[C@@]5(C)CC[C@H](O)C(C)(C)C5CC[C@]43C)C12 (stereo partly specified) [euspeclibcmpd1538] | 10.7 (active) |
| O=C(O)c1cc(N=Nc2ccc(O)c(C(=O)O)c2)ccc1O [euspeclibcmpd2114] | -0.278 (inactive) |
| Cn1c(=O)c2nc[nH]c2n(C)c1=O [euspeclibcmpd290] | -0.062 (inactive) |
| Cn1c(=O)c2nc(Br)[nH]c2n(C)c1=O [euspeclibcmpd2124] | -0.455 (inactive) |
| Cc1cccc(N=c2cc[nH]cc2S(=O)(=O)NC(=O)NC(C)C)c1 [euspeclibcmpd2184] | 0 (inactive) |
| COC(=O)CC1C(C)(C)C(OC(C)=O)C2C(OC(C)=O)C34OC2(O)C1(C)C3CCC1(C)C4=CC(=O)OC1c1ccoc1 (stereo unspecified) [euspeclibcmpd1938] | -0.377 (inactive) |
| O=C(Oc1cccc2cccnc12)c1ccccc1 [euspeclibcmpd773] | 12.8 (active) |
| CC(=O)CC(c1ccc([N+](=O)[O-])cc1)c1c(O)c2ccccc2oc1=O (stereo unspecified) [euspeclibcmpd502] | -0.425 (inactive) |
| CC(C)NS(=O)(=O)C1CCN(C(=O)CCS(=O)(=O)C2CCCC2)C1 (stereo unspecified) | 1.14 (inactive) |
| COCC1(C)NC(=O)N(CCC(=O)Nc2cc(C)on2)C1=O (stereo unspecified) | 1.16 (inactive) |
| O=c1[nH]c(O)cn1/N=C/c1ccc([N+](=O)[O-])o1 [euspeclibcmpd209] | 0.292 (inactive) |
| CC1(C)O[C@@H]2CC3C4CC(F)=C5CC(=O)C=C[C@]5(C)[C@@]4(F)[C@@H](O)C[C@]3(C)[C@]2(C(=O)CO)O1 (stereo partly specified) [euspeclibcmpd129] | 0.0501 (inactive) |
| OCc1cc(O)c2c(O)c3c(O)cccc3c([C@@H]3O[C@H](CO)[C@@H](O)[C@H](O)[C@H]3O)c2c1 [euspeclibcmpd1140] | -0.523 (inactive) |
| CC=C(c1ccc(O)cc1)C(CC)c1ccc(O)cc1 (stereo unspecified) [euspeclibcmpd93] | 0.179 (inactive) |
| C[C@]12CCC(=O)CC1=CCC1C2[C@@H](O)C[C@@]2(C)C1CC[C@]2(O)C(=O)COC(=O)CCC(=O)O (stereo partly specified) [euspeclibcmpd152] | -0.766 (inactive) |
| Cc1cnn(CCC(=O)NC2CCCN(c3ccc(C)nn3)C2)c1 (stereo unspecified) | 1.37 (inactive) |
| O=C(/C=C/c1ccccc1)c1ccc(O)cc1 | 4.36 (active) |
| COc1cc(OC)c2c(OC)c(-c3ccc4c(c3)OCO4)c(=O)oc2c1 [euspeclibcmpd2227] | 2.22 (active) |
| CCCCc1c(O)n(-c2ccccc2)n(-c2ccccc2)c1=O [euspeclibcmpd235] | 0.115 (inactive) |
| N=c1nc(-c2cc(Cl)ccc2Cl)[nH]c(=N)[nH]1 [euspeclibcmpd1188] | 0.145 (inactive) |

| Structure (SMILES) | Srxn1-GFP intensity median modified Z-score |
| --- | --- |
| NCCCCS(=O)(=O)O | 10.1 (active) |
| O=C1CC(c2ccccc2)Oc2ccccc21 (stereo unspecified) [euspeclibcmpd1376] | 3.07 (active) |
| NC[C@@H]1O[C@H](O[C@@H]2[C@@H](CO)OC(O[C@@H]3[C@@H](O)[C@H](N)C[C@H](N)[C@H]3OC3O[C@H](CN)[C@@H](O)[C@H](O)[C@H]3N)[C@@H]2O)[C@H](N)[C@@H](O)[C@@H]1O (stereo partly specified) [euspeclibcmpd206] | 0.688 (inactive) |
| Nc1ccc(NC(=O)c2cc(Cl)ccc2O)c(Cl)c1 | 1.83 (inactive) |
| NC[C@H]1O[C@H](O[C@H]2C(O[C@@H]3O[C@H](CO)[C@@H](O)[C@H]3O)[C@@H](O)[C@H](N)C[C@@H]2N)[C@H](N)[C@@H](O)[C@@H]1O (stereo partly drawn) [euspeclibcmpd1069] | -0.384 (inactive) |
| NC[C@@H]1CC[C@@H](N)[C@@H](O[C@H]2[C@H](O)[C@@H](O[C@H]3O[C@H](CO)[C@@H](O)[C@H](N)[C@H]3O)[C@H](N)C[C@@H]2N)O1 [euspeclibcmpd1045] | -0.0322 (inactive) |
| Nc1cc(-c2ccncc2)c[nH]c1=O [euspeclibcmpd524] | -0.435 (inactive) |
| C#C[C@]1(OC(C)=O)CCC2C3CCC4=CC(=NO)CCC4C3CC[C@@]21CC (stereo partly specified) [euspeclibcmpd54] | -0.443 (inactive) |
| N=c1[nH]cnc2c1ncn2C1O[C@H](COP(=O)(O)O)[C@@H](O)[C@H]1O (stereo partly specified) [euspeclibcmpd330] | -0.321 (inactive) |
| CC(C)=c1nc(N(C)S(C)(=O)=O)nc(-c2ccc(F)cc2)c1=CC[C@@H](O)C[C@@H](O)CC(=O)O [euspeclibcmpd2132] | 0.158 (inactive) |
| CCCCOc1ccc(OCCCN2CCOCC2)cc1 [euspeclibcmpd396] | 2.42 (active) |
| Oc1cccc(O)c1 [euspeclibcmpd262] | 13.8 (active) |
| C[C@@H]1CC[C@@]2(OC1)OC1CC3C4CC=C5C[C@@H](O)CC[C@]5(C)C4CC[C@]3(C)C1[C@@H]2C (stereo partly specified) [euspeclibcmpd1355] | -0.393 (inactive) |
| COc1ccc(-c2coc3cc(O)ccc3c2=O)c(O)c1O [euspeclibcmpd1422] | -0.526 (inactive) |
| Cc1cc(O)c(C)c(O)c1C(=O)O [euspeclibcmpd2002] | -0.247 (inactive) |
| CON [euspeclibcmpd1358] | -0.128 (inactive) |
| O=C(/C=C/c1ccccc1)c1ccc(O)cc1 [euspeclibcmpd1718] | 12.6 (active) |
| CN(C)C1C(=O)C(C(=O)NCN2CCCC2)C(=O)C2(O)C(=O)C3C(=O)c4c(O)cccc4C(C)(O)C3CC12 (stereo unspecified) [euspeclibcmpd1955] | -0.368 (inactive) |
| C1CCN2C[C@@H]3C[C@H](CN4CCCC[C@@H]34)[C@H]2C1 [euspeclibcmpd2370] | -0.181 (inactive) |
| CC[C@H]1OC(=O)C(C)[C@@H](O[C@H]2C[C@@](C)(OC)[C@@H](O)[C@H](C)O2)[C@H](C)[C@@H](O[C@@H]2O[C@H](C)C[C@H](N(C)C)[C@H]2O)[C@](C)(O)C[C@@H](C)[C@@H]2N[C@@H](COCCOC)O[C@H]([C@H]2C)[C@]1(C)O (stereo partly specified) [euspeclibcmpd652] | -0.125 (inactive) |
